High-throughput results as filed in PubChem BioAssay.
ASK1 inh = ASK1 kinase inhibitors, primary screen, biochemical, AlphaScreen | Mitogen-activated protein kinase kinase kinase 5 (Homo sapiens), Q99683 | AlphaScreen MKK6 phosphorylation by ASK1, luminescence | inhibition, % at 7.44 µM | 22,000 compounds, 0.99% hits | AID 1159602, 2016; in the data active means inhibition above about 35%;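 further: 0% = median of compound wells and 100% = no enzyme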
Target sequence (Q99683 whole entry, looked up): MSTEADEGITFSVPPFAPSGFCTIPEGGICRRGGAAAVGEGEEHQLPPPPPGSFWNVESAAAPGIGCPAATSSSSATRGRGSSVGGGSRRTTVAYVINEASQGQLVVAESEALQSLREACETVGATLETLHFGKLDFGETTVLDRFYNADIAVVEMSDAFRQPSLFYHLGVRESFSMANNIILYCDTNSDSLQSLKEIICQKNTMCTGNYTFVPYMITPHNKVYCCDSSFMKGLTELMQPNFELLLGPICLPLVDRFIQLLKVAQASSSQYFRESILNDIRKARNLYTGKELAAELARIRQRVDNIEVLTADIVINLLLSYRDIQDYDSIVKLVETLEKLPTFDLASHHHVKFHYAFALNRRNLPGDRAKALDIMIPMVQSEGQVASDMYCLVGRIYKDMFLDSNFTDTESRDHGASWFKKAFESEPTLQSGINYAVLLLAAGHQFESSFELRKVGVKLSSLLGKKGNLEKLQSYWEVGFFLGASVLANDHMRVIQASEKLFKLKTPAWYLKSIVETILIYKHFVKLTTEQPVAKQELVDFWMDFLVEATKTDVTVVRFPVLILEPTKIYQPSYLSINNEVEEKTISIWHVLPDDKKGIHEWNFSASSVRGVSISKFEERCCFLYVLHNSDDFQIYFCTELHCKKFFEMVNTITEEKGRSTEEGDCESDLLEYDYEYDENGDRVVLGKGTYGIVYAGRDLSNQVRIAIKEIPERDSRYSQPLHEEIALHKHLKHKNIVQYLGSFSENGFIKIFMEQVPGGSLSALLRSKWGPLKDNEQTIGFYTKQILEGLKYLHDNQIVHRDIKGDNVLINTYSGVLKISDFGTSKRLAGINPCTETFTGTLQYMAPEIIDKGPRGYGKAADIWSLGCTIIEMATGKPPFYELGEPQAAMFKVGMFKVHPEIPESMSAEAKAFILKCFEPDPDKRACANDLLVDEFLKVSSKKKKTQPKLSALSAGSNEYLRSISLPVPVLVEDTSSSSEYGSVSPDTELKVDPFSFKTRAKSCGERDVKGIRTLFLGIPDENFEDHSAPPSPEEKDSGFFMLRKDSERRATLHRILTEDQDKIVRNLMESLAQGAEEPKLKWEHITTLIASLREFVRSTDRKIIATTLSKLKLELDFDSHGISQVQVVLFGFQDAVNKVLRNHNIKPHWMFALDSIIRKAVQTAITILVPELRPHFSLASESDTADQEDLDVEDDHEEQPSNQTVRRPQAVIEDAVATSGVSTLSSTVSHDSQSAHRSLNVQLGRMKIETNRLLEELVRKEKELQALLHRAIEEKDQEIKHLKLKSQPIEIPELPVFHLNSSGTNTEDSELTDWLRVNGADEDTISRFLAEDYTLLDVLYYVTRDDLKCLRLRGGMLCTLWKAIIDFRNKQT
ULK1 inh = ULK1 kinase inhibitors, primary screen, biochemical, AlphaScreen. inhibition, % at 5.96 µM. AID 1259251, 2017. 30,000 compounds, 1.9% hits. AlphaScreen Atg13 phosphorylation by ULK1, luminescence; in the data active means inhibition above about 43%;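 further: 0% = median of compound wells and 100% = no enzyme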
AlphaScreen intf = AlphaScreen signal interference by compounds, dose response, artefact control for ASK1 inhibitor project, biochemical, TruHits beads; shares compounds with ASK1 inh; signal interference counterscreen; IC50, µM; 220 compounds, 20% hits; AID 1159604, 2016;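 active means IC50 of 10 µM or lower in the counterscreen; inactive means IC50 above 10 µM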;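 further: loss of AlphaScreen light from TruHits beads alone with no ASK1 enzyme present; potency of signal reduction so a low IC50 flags an assay artifact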
The depositor's hits bear a star; i = inactive; . = no result given. Rows were chosen to be rich in hits. Some 2.5% of all compounds tested hit in one or more screens of this group.

SMILES	ASK1 inh	ULK1 inh	AlphaScreen intf
O=C(NCCN1CCOCC1)c1cnc(Nc2ccc3ncccc3c2)s1	-15	-5	.
COc1cc(Nc2nc(-c3ccc(C(N)=O)cc3)nc3c2ncn3C2CCCCC2)cc(OC)c1OC	40*	20	>20
N#C/C(=C\c1cccc([N+](=O)[O-])c1)C(=O)Nc1ccc([N+](=O)[O-])cc1Br	.	45*	.
COc1ccc(CCNc2nc(Nc3ccc(N4CCOCC4)cc3)nc3c2ncn3Cc2ccc(C(F)(F)F)cc2)cc1	72*	-19	9.5*
CC(C)n1cnc2c(Nc3ccc(N4CCOCC4)cc3)nc(N3CCN(c4ccccn4)CC3)nc21	36*	35	i
COc1ccc(-c2nc(NCc3cccc(C(F)(F)F)c3)c3ncn(Cc4ccc(C(F)(F)F)cc4)c3n2)cc1	-7	-19	.
COc1cc(N2CCOCC2)ccc1Nc1cc(NCc2ccccc2)c(C(F)(F)F)cn1	1	18	.
CN1CCN(C(=O)c2ccc(-c3nc(Nc4ccc(N5CCOCC5)cc4)c4ncn(C5CCCCC5)c4n3)cc2)CC1	13	1	.
COc1cc2nc(Nc3ccccn3)nc(Nc3ccc(NC(C)=O)cc3)c2cc1OC	1	-13	.
O=C1c2c(O)cccc2C(C2OC(CO)[C@@H](O)[C@H](O)[C@H]2O)c2cc(CO)cc(O)c21 (stereo partly specified)	.	-1	.
CC(C)n1cnc2c(NC3CC3)nc(N3CCN(c4ccccn4)CC3)nc21	43*	14	>22
CC(=O)Nc1ccc(Nc2cc(Nc3cccc(N(C)C)c3)ncn2)cc1	-7	2	.
CCN(CC)c1nc(Nc2ccc(N3CCOCC3)cc2)nc(N2CCC(N3CCOCC3)CC2)n1	14	-7	.
CN(C)c1cc(F)cc(-c2ccnc(Nc3ccc(-n4cnc(N5CCC(O)CC5)n4)cc3)n2)c1	39*	-33	>19
CN(C)c1cccc(Nc2nc(NCCc3ccc(O)cc3)c3ncn(C4CCCCC4)c3n2)c1	38*	21	>20
COc1ccc(CCNc2nc(N3CCN(Cc4ccc5c(c4)OCO5)CC3)nc3c2ncn3C2CCCCC2)cc1	48*	15	>23
N#Cc1cc(-c2ccnc(Nc3ccc(-n4cnc(N5CCC(O)CC5)n4)cc3)n2)ccc1N1CCC(O)CC1	-9	72*	.
Cc1cncc2c(S(=O)(=O)N3CC[C@@H](N)C3)cccc12	-14	22	.
CCNc1nc(NCc2cccc(C(F)(F)F)c2)c2ncn(Cc3ccc(C(F)(F)F)cc3)c2n1	-1	-14	.
Oc1ccc(CCNc2nc(N3CCN(Cc4ccc5c(c4)OCO5)CC3)nc3c2ncn3-c2ccccc2)cc1	30	10	.
CCOC(=O)Nc1nnc(-c2ccc([N+](=O)[O-])cc2)s1	.	0	.
OC[C@H]1OC(O)[C@H](O)[C@@H](O)[C@H]1O (stereo partly specified)	.	10	.
CC(C)n1c(Nc2ccc(N3CCOCC3)cc2)nc2c(Nc3ccccc3)ncnc21	21	-11	.
Clc1ccc2c(c1)C(N1CCNCC1)=Nc1ccccc1O2	.	-9	.
FC(F)(F)c1cc(-c2ccnc(Nc3ccc(N4CCOCC4)cc3)n2)cc(N2CCOCC2)c1	45*	16	>19
SMILES	ASK1 inh	ULK1 inh	AlphaScreen intf
COc1cc(OC)nc(Oc2cccc(C)c2C=O)n1	.	17	.
CC(=O)Nc1ccc(NC(=O)c2ccc(-c3ccc(N4CCN(C)CC4)cc3)s2)cc1	5	4	.
COc1cc2nc(Nc3ccccc3)nc(NCCOc3ccccc3)c2cc1OC	-6	-18	.
NC(=O)c1ccc(-c2ncc(C(=O)NCc3cccnc3)s2)cc1	-6	17	.
CCCNc1nc(Nc2ccc(N3CCOCC3)cc2)nc2c1ncn2C1CCCCC1	51*	17	>20
COc1ccc(CCNc2nc(N3CCC(N4CCOCC4)CC3)nc3c2ncn3-c2ccsc2)cc1	1	-10	.
FC(F)(F)c1ccc(Cn2cnc3c(NCc4cccc(C(F)(F)F)c4)nc(Nc4ccccc4)nc32)cc1	15	0	.
O=C(NCCN1CCOCC1)c1csc(N2CCN(c3ccccn3)CC2)n1	-5	-3	.
COc1cc2nc(Nc3ccc4ncccc4c3)nc(Nc3cc(OC)c(OC)c(OC)c3)c2cc1OC	5	-26	.
Cc1cc(NCc2cccc(C(F)(F)F)c2)nc(Nc2cccc(N(C)C)c2)n1	40*	-6	i
COc1cc(Nc2nc(Nc3cccnc3)nc3c2ncn3C(C)C)cc(OC)c1OC	-3	6	.
Cc1ccc(-c2ncn(-c3ccc(Nc4ncc5cccc(-c6nccs6)c5n4)cc3)n2)cn1	20	3	.
COc1ccc(-c2cc(C(N)=O)ccn2)cn1	8	-12	.
Cc1cnc(Nc2ccncc2)nc1NCCCN1CCCC1=O	-21	6	.
COc1ccc(CNc2ncc(-c3ccc(F)cc3)n2C)cc1OC	.	2	.
Cc1cc(Nc2cc(Nc3ccccc3C(N)=O)ccn2)ccc1N1CCOCC1	7	6	.
c1cc(-n2cnc3c(Nc4ccc(N5CCOCC5)cc4)nc(NCc4ccc5c(c4)OCO5)nc32)cs1	41*	10	>20
CC(C)(C)CN1CCC(NC(=O)c2cccc(-n3cc(NC(=O)Nc4ccccc4)cn3)c2)CC1	-10	-2	.
O=C(NCCCN1CCCC1=O)c1cccc(NCCCN2CCCC2=O)c1	2	-13	.
CCOc1ccccc1OC(c1ccccc1)C1CNCCO1 (stereo unspecified)	.	-6	.
CC(=O)c1cccc(-c2cncc(C(=O)NCc3cccnc3)c2)c1	-6	-7	.
COc1ncc(-c2ccncc2)cc1[N+](=O)[O-]	10	-1	.
Cc1nc(C)n(-c2ccc(Nc3nccc(-c4cccc(-n5cncn5)c4)n3)cc2)n1	48*	12	>19
Cc1ncn(-c2ccc(Nc3ncc4cccc(-c5cccnc5)c4n3)cc2)n1	9	10	.
Cc1ccc(-c2ncn(-c3ccc(Nc4cc(-c5cnn(C)c5)c(Cl)cn4)cc3)n2)cn1	-18	-26	.
SMILES	ASK1 inh	ULK1 inh	AlphaScreen intf
CC(Nc1nc(N2CCOCC2)c2cnn(-c3ccc(Cl)cc3)c2n1)c1ccccc1 (stereo unspecified)	.	3	.
Cc1cc(Nc2ccc(N3CCOCC3)cc2)nc(N2CCc3ccccc3C2)n1	58*	-3	.
CC(C)N(CCNc1nc(Nc2ncccn2)nc2c1ncn2-c1ccsc1)C(C)C	-4	7	.
CN(C)c1cccc(Nc2nc(Nc3ccc4c(c3)OCO4)c3ncn(Cc4ccc(C(F)(F)F)cc4)c3n2)c1	50*	32	>18
CN(C)C(=O)c1ncccc1Nc1cc(Nc2ccc3c(c2)CC(=O)N3)ncc1C(F)(F)F	-11	40	.
FC(F)(F)c1ccc(Nc2nc(NCCN3CCOCC3)c3ncn(C4CCCCC4)c3n2)cc1	9	-14	.
NC(=O)c1cc(NCCCN2CCCC2=O)nc2ccccc12	4	4	.
COc1cccc(CN(CCCN2CCN(C)CC2)C(=O)Nc2ccc(-c3cn[nH]c3)cc2)c1	-12	0	.
Cn1cc(-c2ccc3cnc(Nc4ccc(-n5cnc(N6CCOCC6)n5)cc4)nc3c2)cn1	48*	56*	>19
CCCC(=O)O[C@]1(C(=O)CCl)[C@@H](C)C[C@H]2[C@@H]3CCC4=CC(=O)C=C[C@]4(C)[C@@]3(F)C(=O)C[C@@]21C	.	9	.
Cc1cc(NC2CCN(Cc3ccccc3)CC2)nc(Nc2cccc(N(C)C)c2)n1	50*	21	8.6*
CCN(CC)c1nc(Nc2ccc3c(c2)OCO3)nc(N2CCC(N3CCOCC3)CC2)n1	39*	-10	>20
